Laboratory results as given in PubChem BioAssay AID588850 (Sanford-Burnham Center for Chemical Genomics, 2011).
Among all 360,000 compounds or so, about 3,100 (0.86%) were called active. What follows is part of a selection rich in actives, with near analogues and random picks from the rest. Values without a mark were called inactive.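 The calls were made as follows: active = at least 50% inhibition at 5 µM, scaled per plate between neutral and stimulator controls; inactive = the rest.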

Assay: inhibitors of PAF-induced NF-kB signaling, primary screen, cell-based, GFP fluorescence, uHTS (AID 588850);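 also: PAF is a Pseudomonas aeruginosa culture filtrate used as stimulus; plate controls were PAF-stimulated DMSO wells for no effect and unstimulated DMSO wells for full effect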
Details: KKLEB NF-kB-GFP reporter, GFP fluorescence overnight, at 5 µM, active compounds read high

SMILES	inhibition
Cc1nc(N2CCN(c3ccccn3)CC2)c2c(C)c(C(=O)Nc3ccc(F)c(Cl)c3)sc2n1	36.8%
Oc1cccc2cc(-c3ccncc3)cnc12	13.6%
COC(=O)Cc1c(O)ccn(Cc2cccc(C(F)(F)F)c2)c1=O	-7.8%
O=C(CSc1ccccc1)Nc1nnc(/C=C/c2ccccc2)s1	22.7%
c1csc(-c2nnc(COc3ncnc4sccc34)o2)c1	18.1%
CN(CC(=O)O)S(=O)(=O)c1ccc2oc3ccccc3c2c1	-19.3%
S=C(Nc1cccnc1)Nc1ccccn1	-6.9%
COc1ccc(N2CCN(S(=O)(=O)CCNC(=O)C34CC5CC(CC(C5)C3)C4)CC2)cc1	-0.5%
O=C(Nc1ccc(S(=O)(=O)N2CCCCCC2)cc1)c1c(F)cccc1F	-20.3%
COc1cccc(N(C(=O)c2snc(C(N)=O)c2N)C(C(=O)NCC2CCCO2)c2c[nH]c3ccccc23)c1 (stereo not given)	-0.6%
c1ccc(C(=NNc2nc3ccccc3s2)c2ccccn2)cc1	-25.7%
CCOC(=O)N1CCN(C(=O)c2ccccc2SCC(=O)NCC2CCCCC2)CC1	-2%
CCNC(=O)C1CCCN(C(=O)c2cc(F)ccc2C)CC1 (stereo not given)	-17.2%
N#Cc1cccc(NC(=O)COC(=O)c2ccccc2C(=O)c2ccc(Cl)c([N+](=O)[O-])c2)c1	86.9% (active)
O=C(N/N=C/c1ccccn1)c1cccc(NC(=O)c2ccc(Cl)cc2)c1	8.6%
O=C(COc1ccc(S(=O)(=O)N2CCOCC2)cc1Cl)N1CCOCC1	1.5%
O=C(Nc1ccc(F)c([N+](=O)[O-])c1)C1CCCO1 (stereo not given)	4.8%
Cc1ccc(Cn2c(C)c(C(=O)NCc3ccccc3C(F)(F)F)sc2=O)cc1	-26.2%
CCCCOc1ccc(C(=O)NCC(=O)OCC(=O)c2c(N)n(C)c(=O)n(C)c2=O)cc1	14.9%
Cc1nc2ccccn2c(=O)c1NC(=O)c1ccc(Br)o1	11.6%

SMILES	inhibition
CCN(C(=O)c1ccc(Br)cc1)c1ccccc1	21.8%
COc1cc(OC)cc(C(=O)N[C@H](C(=O)NNC(=O)c2ccc(Br)cc2)C(C)C)c1	-8.2%
COc1ccc(/C=C(\C#N)C(=O)NCCCn2ccnc2)cc1	10.2%
CCOC(=O)c1c(C)oc2cc(Br)c(OCC(N)=O)cc12	-3.8%
COc1ccc(CC(=O)c2ccc(O)cc2O)cc1OC	-7.8%
CCN(CC)CCn1c(/N=C/c2cc(Br)ccc2O)nc2ccccc21	2.3%
O=C(Nc1ncc([N+](=O)[O-])s1)C1COc2ccccc2O1 (stereo not given)	60.8% (active)
O=C(c1cccnc1)N(c1cc2sc(=O)oc2c2ccccc12)S(=O)(=O)c1ccccc1	67% (active)
N#C/C=C1\Sc2ccccc2C(=O)N1CC(=O)N1CCN(S(=O)(=O)c2ccccc2)CC1	8.2%
O=C(Nc1cccc([N+](=O)[O-])c1)N1CCc2ccccc2C1	21.9%
CN(CC(=O)Nc1ccc(Cl)c(C(F)(F)F)c1)C(=O)CCC(=O)c1ccccc1	-0.4%
Cc1ccc(C2CCN(C(=S)Nc3cccc(Cl)c3)C2)cc1 (stereo not given)	7.5%
O=C(Nc1ccc2oc(-c3ccccc3F)nc2c1)c1ccco1	-15%
CCOc1ccc(CCN2C(=S)N([C@@H](CC(C)C)CN3CCC[C@@H]3CN3C(=S)NC[C@@H]3Cc3ccc(O)cc3)C[C@@H]2Cc2ccc(O)cc2)cc1	40.9%
O=C(NC1CCN(C(=S)NCc2ccco2)CC1)c1ccc(F)cc1	-0.1%
CC(C)C(C)(C#N)NC(=O)CSc1nc2scc(-c3ccccc3)c2c(=O)[nH]1 (stereo not given)	9%
C=CCNC(=S)/N=c1/ccccn1Cc1ccccc1	-16.5%
Cc1ccc(/C=N/NC(=O)CSc2nc3ccccc3o2)cc1	-2.1%
COc1ccccc1C(=O)Nc1ccc(Nc2ccccc2)cc1	6.4%
COc1ccccc1N1CCN(C(=O)c2cc(=O)c3cc(C)cc(C)c3o2)CC1	51% (active)

SMILES	inhibition
O=C(CCS(=O)(=O)Cc1ccccc1F)NCCCN1CCCCC1	5%
COc1ccc(NC(=S)SC)cc1OC	59.7% (active)
OCCCNc1nccc(-c2cc(Nc3cccc(Cl)c3)ncn2)n1	84.5% (active)
Cc1ccc(N(Cc2cc(=O)[nH]c3ccccc23)C(=O)CCl)cc1	63.4% (active)
CC(=O)Nc1ccc(SCC(=O)NC(=O)c2ccc(Cl)cc2)cc1	-19.2%
COc1ccc(C(C#N)=C2C=CC(=NO)c3ccccc32)cc1	84.7% (active)
Cc1ccc(S(=O)(=O)Nc2ccc(F)c(S(=O)(=O)N3CCOCC3)c2)cc1	-4.8%
Cc1nn(-c2ccccc2)c(Cl)c1/C=N/NC(=O)c1nn(C)cc1[N+](=O)[O-]	52% (active)
O=C(Nc1ccccc1Cl)/C(Cl)=C(\Cl)S(=O)c1ccccc1 (stereo not given)	82.8% (active)
COc1ccc(NC(=O)C2C3CCC(O3)C2C(=O)O)cc1OC (stereo not given)	-25.3%
O=Cc1c(NCCc2cccc(F)c2)c2ccccc2[nH]c1=O	5%
O=C(CN1CCOCC1)N1CCCc2c1c(=O)oc1ccc(OCc3ccccc3)cc21	-14.3%
O=C(Nc1ccc2oc(-c3ccc4ccccc4c3)nc2c1)c1cccs1	51.3% (active)
O=C1C=CC(=O)N1c1ccc(N2CCCCC2)cc1	67% (active)
CN1CCc2c(sc3c2c(NCc2ccco2)nc2nnnn23)C1	-14.3%
Cc1cc2c3ccccc3[nH]c(=O)n2n1	-16.8%
Cc1ccc(COc2ccc(/C=N/NC(=O)CN3CCCCC3)cc2)cc1	-24.1%
CCCN1C(=O)C(Cc2nc3ccccc3c(=O)n2-c2ccccc2)c2cc(C)ccc21 (stereo not given)	-39%
CCCCn1c(N)c(N(CC(C)C)C(=O)c2ccc(Br)o2)c(=O)[nH]c1=O	-29%
CC(C)=CCN1CCN(CCCc2ccccc2)CC1CCO (stereo not given)	1.3%
